This note sets out measurements from PubChem BioAssay (Tox21).

Inconclusive results are not listed. Entries that show only a call come without a potency. Values without a mark were called inactive. The source made the active and inactive calls. Calls come from the whole dose curve; as a rule, active = well fitted activation curve with a large enough effect in the repeat runs; inconclusive = weak or mixed curves; inactive = flat fitted curve, though single readings scatter.

The nature of this assay: A CellTox Green Cytotoxicity Assay to monitor cytotoxicity in HepG2 cells - 16 hour (AID 1224876). Note: nearly all actives have a fitted effect of over 45% in size. The settings on record: CellTox Green fluorescence; series mostly up to 76.8 µM. An excerpt:
National Center for Advancing Translational Sciences [NCATS]
NIH Chemical Genomics Center [NCGC]
U.S. Environmental Protection Agency [EPA]
National Institutes of Environmental Health Sciences [NIEHS]
National Toxicology Program [NTP]
Cell-based models are critical for drug discovery. Determining the natural cytotoxic effects resulting from test compounds is an essential research activity. A CellTox Green Cytotoxicity Assay to monitor cytotoxicity in real time of continues cell culture during 40 hours of the compound treatment was used to screen Tox21 10K library compounds in HepG2 cells. CellTox Green Cytotoxicity Assay is a nonlytic, homogeneous, biofluorescent method to measure cytotoxicity in cell culture after experimental manipulation. The assay system uses a proprietary asymmetric cyanine dye that is excluded from viable cells but preferentially stains the dead cell's DNA. […] Viable cells produce no appreciable increases in fluorescence. Therefore, the fluorescence signal produced by the binding interaction with dead cell DNA is proportional to cytotoxicity.
The mixture of HepG2 cell suspension and reagents were dispensed at 600cells/6 ul/well in 1536-well tissue culture treated black solid bottom plates using a Multidrop dispenser. After the assay plates were incubated at a 37 C/5% CO2 incubator for 5 hours, 23 nL of compounds dissolved in DMSO, positive and negative controls was transferred to the assay plate by a pintool work station. The plates were incubated at 37 C for 40 hours. The fluorescence intensity were measured at 0h, 8h, 16h, 24h, 32h and 40h time points using ViewLux plate reader during compound treatment.
For the compound `Cc1ccccc1N1CCN(CCc2nnc3n2CCCC3)CC1`, the Potency result was “inactive”.
Consider `CCCOCCOCCOCCO`, for which the Potency result was “inactive”.
With `CCN(CC)C(=O)C1CN2CCc3cc(OC)c(OC)cc3C2CC1OC(C)=O` (stereo not given), the Potency entry is “inactive”.
In the case of `COC(OC)C(C)c1ccccc1` (stereo not given), the Potency entry is “inactive”.
The same measure, in the same setting: in the case of `CCOC(=O)C(C)(C)C` it was “inactive”.
`C=CCOCC(O)CCl` (stereo not given): the Potency entry was “inactive”.
The same measure, in the same setting: for `Cc1cc(C)cc([N+](=O)[O-])c1` the value was “inactive”.
With `Nc1cc(Cl)cc(S(=O)(=O)O)c1O`, the Potency entry is “inactive”.
In the case of `COc1cc([N+](=O)[O-])ccc1N`, the Potency entry is “inactive”.
On to `c1ccc(CNc2ncnc3nc[nH]c23)cc1`, for which the Potency entry is “inactive”.
For the compound `C=CCCCCCCCCCCC`, the cytotoxicity increase was -0.067% [at 6.97 µM].
Take `CCOC(=O)CC#N`: the Potency result is “inactive”.
As for `Nc1ccc(C(=O)OCC(O)CO)cc1` (stereo not given), the Potency entry was “inactive”.
Consider `CC(C)CCO`, for which the Potency result is “inactive”.
Consider `COc1cc2c(Nc3ccc(Br)cc3F)ncnc2cc1OCC1CCN(C)CC1`, for which the Potency entry was “inactive”.
In the case of `Cc1cccc(NC(=S)N(C)C)c1`, the Potency result was “inactive”.
For the compound `CCCCCCCCCCCCC1CO1` (stereo not given), the Potency entry was “inactive”.
As for `O=C(O)c1c(Cl)ccc(Cl)c1Cl`, the Potency result was “inactive”.
Take `CC(C)(CO)[C@@H](O)C(=O)NCCCO`: the Potency entry is “inactive”.
In the case of `CCOC(=O)OCC/C(SC(=O)OCC)=C(\C)N(C=O)Cc1cnc(C)nc1N`, the Potency result is “inactive”.
Regarding `CC(=O)OC(C(=O)c1ccccc1)c1ccccc1` (stereo not given), the Potency entry is “inactive”.
Regarding `CCCCOC(=O)C(=O)OCCCC`, the Potency entry was “inactive”.
Take `C=CC(C)(O)CC/C=C(\C)CC` (stereo not given): the Potency entry is “inactive”.
Regarding `CN[C@@H]1[C@H](O)[C@H](NC)[C@H]2O[C@@]3(O)C(=O)C[C@@H](C)O[C@H]3O[C@@H]2[C@H]1O`, the Potency result was “inactive”.
On the same count and under the same terms, in the case of `CC(C)C(=O)Nc1cccc(C(F)(F)F)c1` it was “inactive”.
Consider `COC(/C=C(\C)CCC=C(C)C)OC`, for which the Potency result was “inactive”.
Consider `Cc1ccccc1OCC1CO1` (stereo not given), for which the Potency entry is “inactive”.
Still for that read-out and setting: for `c1ccccc1` the value was “inactive”; for `CCCCCCCCCCCCCCCCCCN(C)C`, “inactive”; for `CN=C(NC#N)NCCSCc1csc(N=C(N)N)n1`, “inactive”.
`O=C(O)/C=C/c1ccccc1`: the Potency entry was “inactive”.
On to `Cc1nc(C)nc(N2C[C@@H](C)N(c3ccnc([C@@H](C)O)n3)[C@@H](C)C2)n1`, for which the Potency result is “inactive”.
With `CC(=O)c1ccc(OCC(=O)N2CCCCC2)cc1`, the Potency entry was “inactive”.
`CCCCCC1CCCC(=O)O1` (stereo not given): the Potency result was “inactive”.
With `CCCCCCCCC(=O)OCC`, the Potency entry was “inactive”.
Take `COc1ccc(OC)c(NC(=O)CC(C)=O)c1`: the Potency result was “inactive”.
For the compound `O=c1[nH]c(=O)c2[nH]c(=O)[nH]c2[nH]1`, the cytotoxicity increase is -0.724% [at 6.97 µM].
With `BrC/C=C/CBr`, the cytotoxicity increase is -13.9% [at 15.8 µM].
Turning to `O=C1NC2NC(=O)NC2N1` (stereo not given), the Potency entry was “inactive”.
On to `C=C(C)C(=O)OCCCCCCOC(=O)C(=C)C`, for which the Potency entry is “inactive”.
